Experimental data taken from PubChem BioAssay (NCI).
About 79,000 compounds went through this panel and 15% of them were active in at least one assay; those are over-represented in the sample as a whole. Active and inactive are the calls of the source. No stated cut-off is given here; in the data, active means growth inhibition above about 70%; inactive means the rest.

Test: NCI Yeast Anticancer Drug Screen. Data for the rad52 strain (AID 147);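 further: 0% = growth of vehicle-treated control cultures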
Conditions: S. cerevisiae rad52 mutant growth inhibition, active compounds read high
Description: Growth inhibition of yeast strains with defined genetic alterations is measured as a screen for potential anti-cancer activity. Selected strains with alterations in DNA damage repair or cell cycle control were exposed to compounds and growth inhibition was measured relative to vehicle treated controls. The strain used in this assay is rad52

SMILES | growth inhibition (at 1.2 µM) | growth inhibition (at 3.7 µM) | growth inhibition (at 11.0 µM) | growth inhibition (at 33.0 µM) | growth inhibition (at 100.0 µM)
Cc1cccc(/C=N/NC(=S)N(C)CCc2ccccn2)n1 | 96% (active) | 98% (active) | 98% (active) | 99% (active) | 99% (active)
Cn1ncc2cc3c(Nc4ccc(Cl)cc4)cccc3nc21 | 2% (inactive) | 2% (inactive) | 6% (inactive) | 39% (inactive) | 96% (active)
O=C1c2c(O)cccc2-c2nn(CCNCCO)c3ccc(NCCNCCO)c1c23 | 17% (inactive) | 43% (inactive) | 73% (active) | 81% (active) | 87% (active)
O=Cc1coc2ccccc2c1=O | -9% (inactive) | 3% (inactive) | 11% (inactive) | 22% (inactive) | 48% (inactive)
Cc1ccc(S(=O)(=O)N(C)c2ccc(Cl)cc2C2=NCCc3ccccc32)cc1 | 2% (inactive) | -8% (inactive) | -6% (inactive) | 3% (inactive) | 95% (active)
Cc1ccc(Nc2n[nH]c(=S)s2)cc1 | -2% (inactive) | 2% (inactive) | 6% (inactive) | 74% (active) | 94% (active)
CN(N=O)C(=O)N[C@@H](C=O)[C@@H](O)[C@H](O)[C@H](O)CO | 0% (inactive) | 1% (inactive) | 5% (inactive) | 2% (inactive) | 3% (inactive)
OC(CN1CCCCC1)c1cc(Cl)c(Cl)c(Cl)c1 (stereo not given) | 3% (inactive) | 11% (inactive) | 17% (inactive) | 28% (inactive) | 40% (inactive)
